Screens: PubChem BioAssay, The Scripps Research Institute Molecular Screening Center
TbREL1 inh: TbREL1 RNA ligase inhibitors, primary screen, biochemical, FRET fluorescence. RNA-editing ligase 1, mitochondrial (Trypanosoma brucei brucei), P86926. TbREL1 RNA ligation. inhibition, % at 9.66 µM. 89,000 compounds, 0.49% hits;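 active = inhibition above the mean inhibition across all screened compounds plus 3 SD, cut at about 11% in these data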;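 note: 0% = plate median of test wells and 100% = NSC42067 control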
Target sequence (P86926 whole entry, looked up): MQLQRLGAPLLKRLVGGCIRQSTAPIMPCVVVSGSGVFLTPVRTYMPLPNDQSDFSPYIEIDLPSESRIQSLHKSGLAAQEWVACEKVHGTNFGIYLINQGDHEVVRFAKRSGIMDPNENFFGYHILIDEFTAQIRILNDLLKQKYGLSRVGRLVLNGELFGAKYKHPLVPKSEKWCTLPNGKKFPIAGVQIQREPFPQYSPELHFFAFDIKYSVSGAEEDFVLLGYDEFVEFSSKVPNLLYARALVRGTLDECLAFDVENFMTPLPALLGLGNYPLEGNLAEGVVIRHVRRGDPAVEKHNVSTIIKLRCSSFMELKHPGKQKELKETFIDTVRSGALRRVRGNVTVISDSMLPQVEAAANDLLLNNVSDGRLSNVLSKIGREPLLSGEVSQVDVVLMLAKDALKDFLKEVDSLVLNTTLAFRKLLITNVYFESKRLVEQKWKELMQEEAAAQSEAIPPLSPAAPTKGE
TbREL1 confirm: TbREL1 RNA ligase inhibitors, confirmation, biochemical, FRET fluorescence, triplicate; shares compounds with TbREL1 inh; TbREL1 RNA ligation; inhibition, % at 9.66 µM; 390 compounds, 37% hits; AID 1117282, 2014;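 active = mean inhibition across replicates above a set limit taken from the earlier primary screen, cut at about 11% in these data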;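 note: 0% = REL1 with substrate and DMSO and 100% = REL1 plus control inhibitor NSC42067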
* = called active by the depositor. This is one part of a sample in which hits are shown more often than they occur.

SMILES | TbREL1 inh | others
O=c1c2cc3cc4c(cc3nc2ncn1Cc1cccnc1)OCO4 | 2
O=C1C(Cc2ccccc2O)NC(=S)N1c1ccccc1 (stereo not drawn) | -3
O=C(OCC(=O)N1CCC(Cc2ccccc2)CC1)c1ccccc1F | -1
CC(=O)C(C(C)=O)C1(O)C(=O)c2ccccc2C1=O | 7
O=S(=O)(Nc1cc(S(=O)(=O)N2CCOCC2)ccc1O)c1ccc2c(c1)OCCCO2 | 4
CCOC(=O)N1CCN(C(=O)CSc2cc(C)nc3c(-c4ccccc4OC)c(C)nn23)CC1 | 13* | TbREL1 confirm=2
Cc1cc(Cl)c(OCCCNCc2ccccc2)c(Br)c1 | 12* | TbREL1 confirm=11*
CC(C)CC(=O)NN1CCCCC1 | 1
Cc1cc(C(=O)N/N=C/c2ccc(O)c(O)c2O)c(C)n1-c1ccccc1 | 1
Cc1ccc(-c2nnn(CC(=O)N(Cc3ccco3)C(C(=O)NC(C)(C)C)c3cccs3)n2)o1 (stereo not drawn) | -3
O=C(CN1C(=O)NC2(CCCC2)C1=O)Nc1ccc(F)cc1 | 2
O=C(Nc1ccccn1)c1cc2cc([N+](=O)[O-])ccc2s1 | 1
CCCOc1ccc(N)cc1N | 12* | TbREL1 confirm=6
Oc1ccc(CNc2ccccc2F)c2cccnc12 | 1
CCOC(=O)C1CCCN(c2oc(-c3ccc(F)cc3)nc2C#N)C1 (stereo not drawn) | 0
Nc1ccc2c(c1)OCCOCCOCCOCCOCCO2 | 14* | TbREL1 confirm=4
COc1ccccc1-c1c(C)nn2c(N3CCC(C)CC3)cc(C)nc12 | -1
Cc1csc2nc(SCC(=O)N3CCN(c4ccccc4)CC3)[nH]c(=O)c12 | -3
CCCn1c(C)cc(C(=O)COc2ccc(-c3nnco3)cc2)c1C | 5
CC(C)C[C@H](NC(=O)c1nc[nH]c1C(=O)N[C@@H](CC(C)C)C(=O)OCc1ccccc1)C(=O)OCc1ccccc1 | 2
O=S(=O)(c1cc(Cl)cc(Cl)c1)N1CCN(c2nc(-c3cccs3)nc3ccccc23)CC1 | 12* | TbREL1 confirm=6
COc1ccc(-c2cc(C(=O)Nc3c(C)n(C)n(-c4ccccc4)c3=O)no2)cc1OC | -2
CC1(c2ccc(OC(F)F)cc2)NC(=O)N(CC(=O)N2CCN(C(=O)c3ccco3)CC2)C1=O (stereo not drawn) | 5
COc1cc2oc(=O)cc(-c3ccc(-c4ccc(OC(F)(F)F)cc4)cc3)c2c(OC)c1OC | -1
CC(OC(=O)C1=COCCO1)C(=O)c1ccc(Br)cc1 (stereo not drawn) | 5
SMILES | TbREL1 inh | others
COCCCNCCOc1ccc(C)cc1[N+](=O)[O-] | 4
O=c1c2c(-c3ccco3)csc2nc(SCc2cn3cccnc3n2)n1-c1ccccc1 | 23* | TbREL1 confirm=0
COc1ccc(Nc2nc(N)nc(CSC(=S)N3CCN(c4ccccc4)CC3)n2)cc1 | -2
COc1cc2c(cc1OC)C(c1ccc(-c3ccc(Cl)cc3Cl)o1)=NCC2 | 6
COc1cccc(=O)c2c(C)n(-c3ccc(C(=O)O)cc3)c(C)c12 | 23* | TbREL1 confirm=12*
CCCCn1cnc2c(oc3ccccc32)c1=O | 3
O=C(NNC1CC(=O)N(c2ccc3c(c2)OCCO3)C1=O)c1ccccc1 (stereo not drawn) | -2
COC(=O)C1=C(C)N(C)C(=NCc2ccccc2C(F)(F)F)NC1c1ccc(Cl)cc1 (stereo not drawn) | 13* | TbREL1 confirm=7
Cc1ccc(C)n1-c1ccc(N(C)C)cc1 | 3
CCN1C(=O)[C@H]2[C@@H](c3ccc(-c4ccc(F)cc4)cc3)N[C@@](CC(C)C)(C(=O)OC)[C@H]2C1=O | 0
COC(=O)C1=C(C)N(Cc2ccc(C(F)(F)F)cc2)C(=NCc2ccc3c(c2)OCO3)NC1c1ccccc1C(F)(F)F (stereo not drawn) | 17* | TbREL1 confirm=22*
N#Cc1c(SCC(=O)Nc2nccs2)sc2c(O)cc(=O)[nH]c12 | 38* | TbREL1 confirm=23*
C=CCNCCCCOc1c(Cl)cc(C)cc1Br | 7
CC1(C)Cc2nc3oc4c(=O)n(CC(=O)Nc5ccc(Cl)cc5)cnc4c3cc2CO1 | 2
CC(C)C(C)NC(=O)Cn1cnc2c(oc3ccccc32)c1=O (stereo not drawn) | 2
COc1ccc(C(=O)NCCNC(=O)c2cnccn2)cc1 | -1
O=S(=O)(c1ccc(OCc2ccc(Br)cc2)cc1)N1CCOCC1 | 0
O=C(CN1CCN(S(=O)(=O)c2cccc(Br)c2)CC1)N1CCCCC1 | 3
CCC(C)[C@H]1CN=C(N)N1CCc1cccc2ccccc12 (stereo partly drawn) | 12* | TbREL1 confirm=7
O=C(CN1C(=O)NC2(CCCC2)C1=O)N1CCN(c2cccc(C(F)(F)F)c2)CC1 | 0
N#C/C(=C/c1ccccc1)C(=O)NCc1ccccc1 | 2
CC(=O)Nc1ccc(NC(=O)C(c2ccccc2)c2ccccc2)cc1 | -3
CCOc1cc(C(=O)Nc2ccc(S(=O)(=O)Nc3cc(C)on3)cc2)cc(OCC)c1OCC | 61* | TbREL1 confirm=2
CCCC[C@H]1C2CC(OC(=O)Nc3ccc(C#N)cc3)C(C2)[C@H]2CCCCN21 (stereo partly drawn) | 11* | TbREL1 confirm=4
CC1CCCCN1c1nnc(NC(=O)Cn2c(=O)oc3ccccc32)s1 (stereo not drawn) | -2
SMILES | TbREL1 inh | others
CCCN(C(=O)COc1ccc(C(C)=O)cc1OC)C1CCS(=O)(=O)C1 (stereo not drawn) | 0
CC(NC(=O)c1cc(S(=O)(=O)N2CCOCC2)ccc1F)c1ccc(-n2ccnc2)cc1 (stereo not drawn) | -1
CSc1ccccc1NC(=O)CN(C)CC(=O)Nc1c(F)cccc1F | 16* | TbREL1 confirm=9
Nc1nc(-c2cccnc2)nn1C(=O)COc1ccccc1 | 3
COC(=O)C1=C(C)N(Cc2cccc(C(F)(F)F)c2)C(=NCc2ccccc2C(F)(F)F)NC1c1cccc(F)c1 (stereo not drawn) | 15* | TbREL1 confirm=22*
NS(=O)(=O)c1ccc(NC(=O)c2cc(=O)c3ccccc3o2)cc1 | 6
Cc1nc2ccc(NC(=O)c3cc(Cl)ccc3F)cc2c(=O)[nH]1 | 2
CCOC(=O)Cc1nnc(NC(=O)c2ccccc2OCC)s1 | -2
Cc1nn(C)c(Cl)c1/C=N/OC(=O)c1ccccc1 | 8
C=CCn1c(SCc2cccc(OC)c2)nnc1-c1ccncc1 | 0
Cc1cccc([C@H]2[C@@H]3C=CCC[C@@H]3C(=O)N2Cc2ccccc2)c1 | -2
COC(=O)C1=C(C)N(Cc2ccc(Br)cc2)C(=S)NC1c1ccc(F)cc1 (stereo not drawn) | 2
COC(=O)C1=C(C)N(CCCC(=O)O)C(=O)NC1c1ccc(C(F)(F)F)cc1 (stereo not drawn) | 1
O=C(c1ccc(=O)[nH]n1)N1CCc2ccccc2C1 | 0
CN(C)S(=O)(=O)c1ccc(C(=O)Nc2cccc(C(=O)N3CCOCC3)c2)cc1 | 3
O=C1/C(=C\c2ccc(Br)o2)SC(=Nc2ccccc2)N1c1ccccc1 | 4
O=C(Nc1nccs1)c1ccccn1 | 15* | TbREL1 confirm=5
COCCN=C(NS(=O)(=O)c1cccs1)c1ccccc1Cl | 6
